Assay [1] in a line: Counterscreen for APE1 Inhibitors: Fluorescent Dye Displacement Validation Assay (AID 1707). A digest of the protocol: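 Signal: ThO fluorescence (ex 480 nm/em 540 nm) on binding 50 nM dsDNA; displacement by test compound reduces it. Conditions: 250 nM dye, 50 mM Tris-HCl pH7.5, 2 mM MgCl2, 50mM NaCl, 0.01% Tween-20.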
On the technique in general: A counterscreen serves to expose hits that act by an unwanted route or on another target.

Assay [2] in a line: qHTS for differential inhibitors of proliferation of Plasmodium falciparum line 3D7 (AID 1876). Note: potency is the fitted concentration of half-maximal effect. On the technique in general: Quantitative high-throughput screening tests each substance at several concentrations.
A short description of assay [3]: qHTS for differential inhibitors of proliferation of Plasmodium falciparum line D10 (AID 1877).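 Note: parasites grown with compound for 72 h before DNA staining.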 Note: potency is the fitted concentration of half-maximal effect.
Assay [4] can be described thus: qHTS for differential inhibitors of proliferation of Plasmodium falciparum line Dd2 (AID 1882). Note: nearly all actives have a fitted effect of over 65% in size. Note: potency is the fitted concentration of half-maximal effect. The conditions noted are these: Potency: Plasmodium falciparum Dd2 proliferation inhibition. A digest of the protocol:
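SYBR Green DNA fluorescence (ex 485, em 535 nm) after overnight lysis quantifies parasite growth; compound exposure lasted 72 h at 37 C on infected red cells at 2.5% hematocrit, 0.3% parasitemia (final). Artemisinin 0.29 uM and vehicle wells define normalization.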

Assay [5] in a line: qHTS for differential inhibitors of proliferation of Plasmodium falciparum line HB3 (AID 1886).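 Note: parasites grown with compound for 72 h before SYBR Green readout.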 Note: potency is the fitted concentration of half-maximal effect. The conditions noted are these: Potency: Plasmodium falciparum HB3 proliferation inhibition.
The target in assay [6] is DNA repair nuclease/redox regulator APEX1 (Homo sapiens) (UniProt P27695). Description: qHTS Validation Assay for Inhibitors of the Human Apurinic/apyrimidinic Endonuclease 1 (APE1) (AID 1705;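 note: TAMRA fluorescence gain over two minutes as APE1 cuts a quenched THF abasic duplex; series mostly up to about 57 µM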). A digest of the protocol:
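qHTS, 1536-well. APE1 + cpd 15 min RT → 50 nM TAMRA/BHQ-2 THF-abasic dsDNA substrate → kinetic fluorescence, 3 reads/60 s; delta(read3−read1) = reaction progress. No-enzyme buffer = negative control.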

Assay [7] is described as follows: qHTS for differential inhibitors of proliferation of Plasmodium falciparum line W2 (AID 1883).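 Note: parasites grown with compound for 72 h before lysis and staining.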 Note: potency is the fitted concentration of half-maximal effect. The conditions noted are these: Potency: Plasmodium falciparum W2 proliferation inhibition.
A short description of assay [8]: qHTS for differential inhibitors of proliferation of Plasmodium falciparum line 7G8 (AID 1815).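 Note: parasite growth measured after three days of incubation.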 Note: potency is the fitted concentration of half-maximal effect.
The nature of assay [9]: qHTS for differential inhibitors of proliferation of Plasmodium falciparum line GB4 (AID 1816).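 Note: parasite growth measured after 72 h incubation.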 Note: potency is the fitted concentration of half-maximal effect. The conditions noted are these: Potency: Plasmodium falciparum GB4 proliferation inhibition.

Results filed as inconclusive are left out. Activity calls are given as the source filed them. Calls come from the whole dose curve; as a rule, active = well fitted curve in the direction sought with a large enough effect; inconclusive = small, poorly fitted or top-dose-only effect, or another doubt; inactive = no such curve, though single readings can be large; an effect the other way counts as inactive or inconclusive.

Sequence of DNA repair nuclease/redox regulator APEX1 (Homo sapiens) (P27695 whole entry, looked up): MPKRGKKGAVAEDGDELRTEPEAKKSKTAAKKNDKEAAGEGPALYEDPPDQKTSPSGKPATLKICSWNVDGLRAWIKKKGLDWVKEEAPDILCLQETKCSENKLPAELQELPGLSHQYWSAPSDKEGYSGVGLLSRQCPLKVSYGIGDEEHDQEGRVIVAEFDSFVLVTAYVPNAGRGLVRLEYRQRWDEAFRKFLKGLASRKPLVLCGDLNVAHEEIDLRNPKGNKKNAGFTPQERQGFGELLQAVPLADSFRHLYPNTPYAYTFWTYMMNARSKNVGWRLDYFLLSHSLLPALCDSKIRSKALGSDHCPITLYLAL

In the case of `CC(C)NCC(O)COc1ccc(COCCOC(C)C)cc1` (stereo not given), the compound was classed as inactive in [1]. Also, the Potency entry in assay [2], in assay [3], in [4] and in [5] was “inactive” throughout.

`Cn1cnc([N+](=O)[O-])c1Sc1ncnc2nc[nH]c12`: the compound was called inactive in assay [6] and in assay [1]. Besides, the Potency in assay [2] and in [7] was 12.6 µM (active) throughout.

As to `CCC(C)N(C)C(=O)c1cc2ccccc2c(-c2ccccc2Cl)n1` (stereo not given), the compound was called inactive in [6] and in [1]. Further, the Potency is 7.94 µM (active) in [8]; 12.6 µM (active) in assay [9]; 11.2 µM (active) in assay [3]; 7.94 µM (active) in [7]; 12.6 µM (active) in assay [5]. Besides, the Potency entry in assay [4] is “inactive”.

Regarding `Clc1cccc(Cl)c1NC1=NCCN1`, the compound was classed as inactive in assay [6] and in assay [1]. Moreover, the Potency result in assay [8], in assay [2], in [3], in assay [4] and in [5] was “inactive” throughout.

Turning to `NNCCc1ccccc1`, the compound was called inactive in [6] and in [1]. Further, the Potency result in assay [3] and in assay [4] was “inactive” in each case.

On to `C1COC(NC(C2CC2)C2CC2)=N1`, for which the call in [6] and in assay [1] was inactive. The Potency in [8] is 7.94 µM (active); in [7], 14.1 µM (active); in assay [5], 10 µM (active).

As for `Cc1cn[nH]c1`, in assay [1], the outcome was inactive. For the same compound, the Potency result in assay [8], in assay [9], in assay [2], in [3], in assay [4] and in assay [7] was “inactive” each time. Moreover, the Potency result in assay [5] is “inactive”.

As for `Cc1ccc(N(CC2=NCCN2)c2cccc(O)c2)cc1`, the compound was called inactive in [6] and in [1]. For the same compound, the Potency entry in assay [3] and in [4] was “inactive” in each case. Besides, the Potency in assay [7] is 11.2 µM (active).

Take `NC[C@H](O)c1ccc(O)c(O)c1`: the outcome in [6] and in [1] was inactive. Moreover, the Potency result in assay [9], in [2], in [3], in assay [4] and in [5] was “inactive” each time.

As to `c1ccc([C@H]2CN3CCSC3=N2)cc1`, the compound was classed as inactive in assay [6] and in assay [1]. Also, the Potency result in [8], in [2], in assay [3], in assay [4] and in [5] was “inactive” each time.

`Cc1[nH]c(=O)c(C#N)cc1-c1ccc2nccn2c1`: the call in assay [6] and in assay [1] was inactive. The Potency entry in [8], in assay [9], in assay [2], in assay [4] and in [5] was “inactive” each time.

As for `CCOC(=O)C1=C[C@]2(CC)CCCN3CCc4c(n1c1ccccc41)[C@@H]32`, the compound was classed as inactive in assay [6] and in [1]. Further, the Potency in [8] was 7.08 µM (active); in assay [9] it was 7.94 µM (active); in assay [7] it was 14.1 µM (active); in assay [5] it was 12.6 µM (active).

Regarding `Oc1ccc(C2CNCCc3c2cc(O)c(O)c3Cl)cc1` (stereo not given), the compound was called inactive in [6] and in assay [1]. For the same compound, the Potency in assay [9] is 10 µM (active); in [2], 10 µM (active); in [3], 11.2 µM (active); in assay [7], 10 µM (active); in assay [5], 11.2 µM (active). For the same compound, in assay [4], the Potency entry was “inactive”.

Take `O=C1CCc2cc(OCCCCc3nnnn3C3CCCCC3)ccc2N1`: the outcome in assay [6] and in [1] was inactive. For the same compound, the Potency in assay [8] is 14.1 µM (active). For the same compound, the Potency entry in assay [4] was “inactive”.

As for `CCn1cc(C(=O)O)c(=O)c2cc(F)c(N3CCNC(C)C3)c(F)c21` (stereo not given), the call in assay [6] and in assay [1] was inactive. The Potency in assay [2] is 11.2 µM (active); in assay [7] it was 10 µM (active).

As to `NCCc1ccc(O)c(O)c1`, the outcome in [6] and in [1] was inactive. In addition, in assay [4], the Potency entry is “inactive”. Also, in [7], the Potency is 10 µM (active).

Regarding `O=NN(CCCl)C(=O)NCCCl`, the result in assay [6] and in assay [1] was inactive. Moreover, the Potency result in [8], in assay [9], in assay [2], in [4], in assay [7] and in [5] was “inactive” throughout.

In the case of `Cc1oncc1C(=O)Nc1ccc(C(F)(F)F)cc1`, the outcome in [6] and in [1] was inactive. Besides, the Potency entry in [8], in assay [9], in [3], in assay [4] and in assay [5] was “inactive” throughout.

In the case of `CC(C)(Sc1ccc(CCN(CCCCC2CCCCC2)C(=O)NC2CCCCC2)cc1)C(=O)O`, the call in [6] and in [1] was inactive. In addition, the Potency entry in assay [2], in [3], in assay [4] and in [5] was “inactive” each time.

For the compound `O=c1n(CCCN2CCN(c3cccc(Cl)c3)CC2)nc2ccccn12`, the compound was called inactive in [6] and in assay [1]. The Potency entry in assay [2], in assay [3], in assay [4] and in assay [5] was “inactive” throughout.

As for `CC(C)C[C@H](NC(=O)[C@@H](O)[C@H](N)Cc1ccccc1)C(=O)O`, the result in assay [1] was inactive. Moreover, the Potency is 2.51 µM (active) in assay [8]; 2.51 µM (active) in [9]; 0.631 µM (active) in assay [2]; 2.82 µM (active) in [3]; 2.24 µM (active) in assay [4]; 1 µM (active) in [7]. In assay [5], the Potency was 3.55 µM (active).

Consider `Cc1ccccc1C(OCCN(C)C)c1ccccc1` (stereo not given), for which the call in assay [6] and in assay [1] was inactive. The Potency is 3.98 µM (active) in assay [8] and 0.708 µM (active) in assay [7]. The Potency entry in [3] is “inactive”.

As to `Cc1cnc(NC(=O)C2=C(O)c3ccccc3S(=O)(=O)N2C)s1`, the compound was called inactive in [6] and in assay [1]. Further, the Potency entry in assay [2], in assay [3], in assay [4] and in assay [5] was “inactive” in each case. Also, the Potency in assay [7] was 8.91 µM (active).

For the origin of these results see PubChem BioAssay (NCATS).
